A selection: hits, their analogues and other compounds. The true share with any hit is near 3.6%.
DUSP3 inh: VHR1 phosphatase inhibitors, primary screen, biochemical, absorbance, uHTS; AID 1654, 2009; Dual specificity protein phosphatase 3 (Homo sapiens), P51452; inhibition, % at 13.3 µM; recombinant VHR phosphatase, pNPP absorbance; 290,000 tested, 0.52% active; in the data active = inhibition above about 50%
Mtb hypoxia rep: PubChem AID 1159583. M. tuberculosis hypoxia-regulated fluorescent reporter, fluorescence. fluorescence inhibition, % (no concentration beside the values). 300,000 tested, 0.1% active; in the data active = fluorescence inhibition mostly above about 23%, no sharp cut-off; inactive = mostly below about 17%
Mtb bLac sens: beta-lactam sensitization of Mtb H37Rv, H37Rv. M. tuberculosis H37Rv growth with meropenem, percent inhibition. 330,000 tested, 0.27% active. inhibition, % at 25 µM; call rule not given here;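 note: growth measured after seven days incubation then overnight dye step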
FBA Mtb inh: Mtb FBA enzyme inhibitors, primary screen, biochemical, fluorescence, strain H37Rv; inhibition, % at 1 µM; Fructose-bisphosphate aldolase (Mycobacterium tuberculosis (strain ATCC 25618 / H37Rv)), …; 360,000 tested, 2.3% active; purified M. tuberculosis FBA, fluorescence read-out; in the data active = inhibition above about 27%
Target sequence (P9WQA3 whole entry, looked up): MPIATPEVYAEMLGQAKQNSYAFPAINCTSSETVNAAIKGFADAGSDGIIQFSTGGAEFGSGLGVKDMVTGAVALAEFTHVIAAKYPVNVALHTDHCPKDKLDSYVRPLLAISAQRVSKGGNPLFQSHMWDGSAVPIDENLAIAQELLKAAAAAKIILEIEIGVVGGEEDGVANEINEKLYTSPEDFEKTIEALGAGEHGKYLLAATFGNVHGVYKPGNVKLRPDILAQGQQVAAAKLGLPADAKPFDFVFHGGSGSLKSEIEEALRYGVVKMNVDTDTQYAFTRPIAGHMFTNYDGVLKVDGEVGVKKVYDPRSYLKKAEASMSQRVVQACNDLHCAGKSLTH
GDH-TPI inh: GDH-TPI coupling enzyme inhibitors, primary screen, artefact control for M. tuberculosis FBA inhibitor project, biochemical, absorbance, full deck | GDH-TPI coupled enzyme counterscreen, NADH absorbance | inhibition, % at 4.8 µM | 360,000 tested, 1.2% active | AID 588335, 2011; in the data active = inhibition above about 30%
Each line names hits and unclear results; the compound was inactive in the other large screens.

CCN1CCN(C(=S)NCCc2ccccc2)CC1	DUSP3 inh 56.7
CC(=NNC(=O)c1cccs1)c1c(O)cc(C)oc1=O	none (no result: DUSP3 inh, Mtb bLac sens, FBA Mtb inh, GDH-TPI inh)
O=C(CN1CCCC1)NCC(=O)Nc1ccc(F)cc1	FBA Mtb inh active
N#Cc1c(OCC(=O)c2ccccc2)nc2c(c1-c1ccco1)CCc1ccccc1-2	none
CC(C)(C)c1n[nH]c(=S)n(N=Cc2cccs2)c1=O	none (no result: DUSP3 inh, Mtb bLac sens, FBA Mtb inh, GDH-TPI inh)
O=c1c(-c2nnc(SCc3ccc(Cl)cc3)o2)cccn1Cc1ccccc1	FBA Mtb inh 176.1
CCNc1cc2oc(=O)c(CN3CCOCC3)c(C)c2cc1C	FBA Mtb inh active
O=C(Cc1cc(=O)oc2cc(O)ccc12)NCC1CCC(C(=O)O)CC1 (configuration not stated)	FBA Mtb inh active
Cc1nc(Cl)cc(N/N=C/c2ccc(O)cc2)n1	GDH-TPI inh 35.4 (no result: Mtb hypoxia rep)
CNc1nc(-c2ccc3c(c2)CCN3C(=O)c2cccc(F)c2)cs1	GDH-TPI inh 31
COc1ccc2cc(C(=O)C3CCCN(C(=O)Cc4c(C)noc4C)C3)ccc2c1 (configuration not stated)	FBA Mtb inh 182
Cc1[nH]c2ccccc2c1C=NNC(=O)CNC(=O)c1ccco1	none (no result: DUSP3 inh, Mtb bLac sens, FBA Mtb inh, GDH-TPI inh)
CCc1ccc(S(=O)(=O)Nc2ccc(-c3nc4cccnc4s3)cc2)s1	FBA Mtb inh active, GDH-TPI inh 45
Cn1ccsc1=NC(=O)Nc1cccc(C(F)(F)F)c1	none (no result: DUSP3 inh, Mtb bLac sens, FBA Mtb inh, GDH-TPI inh)
O=C(NCc1ccc(Cl)cc1)c1ccccc1CCc1ccccc1	none
COc1ccc(C(=O)c2c(C)oc3ccc(O)cc23)cc1	none
CC(=O)Oc1oc(-c2ccccc2)nc1C=Nc1ccccc1	DUSP3 inh 51.7 (no result: Mtb hypoxia rep)
NC(=O)CNC(=O)C1CC2(CC(c3ccccc3)=NO2)CN1C(=O)c1ccc(Br)cc1 (configuration not stated)	none (no result: DUSP3 inh, Mtb bLac sens, FBA Mtb inh, GDH-TPI inh)
C=CCNC(=O)COC(=O)C=Cc1cccs1	none (no result: DUSP3 inh, Mtb bLac sens, FBA Mtb inh, GDH-TPI inh)
CCn1c(SCC(=O)NN=Cc2ccccc2OCC(=O)O)nnc1-c1ccc(C)cc1	none (no result: DUSP3 inh, Mtb bLac sens, FBA Mtb inh, GDH-TPI inh)
Cc1ccc(Cn2nc(C)c(NC(=O)C3CC3)c2C)cc1	none
O=C(Nc1ccc2c(c1)C(=O)OC2)c1ccc(Cl)cc1Cl	none
NS(=O)(=O)c1ccc(N2N=C(c3ccccc3)CC2c2ccccc2Br)cc1 (configuration not stated)	FBA Mtb inh active (no result: DUSP3 inh, Mtb bLac sens)
O=C(CN1C(=O)S/C(=C\C=C\c2ccccc2)C1=O)Nc1ccc(C(=O)O)cc1	GDH-TPI inh 57
CN(C)C=NC(=O)/C(C#N)=C1\CCc2ccccc2N1	GDH-TPI inh 55.6 (no result: Mtb hypoxia rep)
O=[N+]([O-])c1ccc(N2N=C(c3ccccc3)CC2c2ccccc2O)cc1 (configuration not stated)	none (no result: Mtb hypoxia rep)
Cc1noc(/C=C/c2ccccn2)c1[N+](=O)[O-]	GDH-TPI inh 36
CCCCC=CC(NC(=O)c1ccc(C(=O)OC)cc1)c1ccccc1 (configuration not stated)	none (no result: DUSP3 inh, Mtb bLac sens, FBA Mtb inh, GDH-TPI inh)
CCN1C=C(C(=O)OC)C(c2cccc(OC)c2OC)C(C(=O)OC)=C1	FBA Mtb inh 172
Cc1ccccc1OCCCn1cc(C(=O)C(=O)N2CCOCC2)c2ccccc21	FBA Mtb inh 152.4
Cc1ccc(SCC(=O)OCC(=O)NC(C)c2ccc(Br)cc2)cc1 (configuration not stated)	DUSP3 inh 57
CC(=O)OC1C(OC(=O)CC(C)C)c2c(ccc3ccc(=O)oc23)OC1(C)C (configuration not stated)	none (no result: DUSP3 inh, Mtb bLac sens, FBA Mtb inh, GDH-TPI inh)
COc1cc(OC)c(OC)cc1/C=N/NC(=O)c1ccc(=O)n(C)c1	GDH-TPI inh 53.6 (no result: Mtb hypoxia rep)
Cc1cccc(NS(=O)(=O)c2csc(C(N)=O)c2)c1C	DUSP3 inh 53

Screening results from PubChem BioAssay.
